Here are results for three compounds from PubChem BioAssay (EPA / NIEHS).

The target in test [1] is Bile acid receptor (Homo sapiens) (UniProt Q96RI1). The test is described as follows: ATG_FXR_TRANS: Attagene TRANS-FACTORIAL HepG2 Assay for Farnesoid X Receptor (FXR) (AID 2282979; active means hit-call score of the fitted dose curve at least 0.9, where 1 is the maximum;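 further: hits raise reporter mRNA above DMSO so AC50 marks FXR activation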). The following applies: HepG2 Attagene TRANS FXR-GAL4 reporter transcription. A digest of the protocol:
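Transient transfection of HepG2 with multiplexed GAL4-UAS reporter units; exogenous FXR-GAL4 chimera. Dose 24 h → TriZol RNA → oligo(dT) RT → PCR, 6-FAM primer extension, HpaI cut → CE. Gain vs DMSO.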

Test [2] can be described thus: ATG_M_06_TRANS: Attagene TRANS-FACTORIAL HepG2 Assay for M06 Transcription Factor (Internal Marker) (AID 2282983; active means hit-call score of the fitted dose curve at least 0.9, where 1 is the maximum;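 further: reporter transcript level by RT-PCR then capillary electrophoresis fluorescence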). The following applies: HepG2 Attagene TRANS M06 internal marker reporter. A digest of the protocol:
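Background control endpoint: reporter mRNA from transiently transfected HepG2 after 24 h dosing, detected by RT-PCR with capillary electrophoresis fluorescence. Analysed for gain versus DMSO.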

The target in test [3] is Transcriptional activator Myb (Homo sapiens) (UniProt P10242). Put plainly: ATG_Myb_CIS: Attagene CIS-FACTORIAL HepG2 Assay for human Myeloblastosis (Myb) Proto-Oncogene Transcription Factor (AID 2282986). The following applies: HepG2 Attagene CIS-FACTORIAL Myb reporter transcription; actives raise or lower the signal. A digest of the protocol:
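Using HepG2 liver cells bearing transiently transfected cis-promoter reporter constructs, the assay measures induction or loss of reporter mRNA after 24 hours of dosing. Detection used fluorescently labeled RT-PCR products separated by capillary electrophoresis.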

The target in test [4] is Nuclear respiratory factor 1 (Homo sapiens) (UniProt Q16656). The test is described as follows: ATG_NRF1_CIS: Attagene CIS-FACTORIAL HepG2 Assay for human Nuclear Respiratory Factor 1 (NRF1) Orphan Gene (AID 2282987). The following applies: HepG2 NRF1 cis-element reporter, Attagene multiplex; actives raise or lower the signal. A digest of the protocol:
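Reporter mRNA induction or loss in HepG2 cells after 24 h dosing; cis-regulated reporter constructs report endogenous transcription-factor activity. Quantified by RT-PCR/capillary electrophoresis fluorescence, DMSO-referenced.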

The nature of test [5]: ATG_NFI_CIS: Attagene CIS-FACTORIAL HepG2 Assay for human Nuclear Factor I (NFI) (AID 2282989). The following applies: HepG2 cis-regulatory reporter, NFI response element transcription; actives raise or lower the signal. A digest of the protocol: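 Cells: human liver HepG2, transiently transfected with promoter-regulated reporter transcription units. Exposure 24 h. Detection: fluorescent RT-PCR products separated by capillary electrophoresis, normalised to DMSO negative control.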

Test [6] addresses Myc proto-oncogene protein (Homo sapiens) (UniProt P01106). The test is described as follows: ATG_Myc_CIS: Attagene CIS-FACTORIAL HepG2 Assay for human Myelocytomatosis (Myc) Proto-Oncogene Transcription Factor (AID 2282990). The following applies: HepG2, Attagene cis-reporter transcription factor activity; actives raise or lower the signal. A digest of the protocol: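 Read-out: fluorescent reporter mRNA fragments resolved by capillary electrophoresis after RT-PCR. Human HepG2 liver cells carried transfected cis-element reporter units and were dosed for 24 h. Gain or loss of signal fitted relative to DMSO baseline.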

Test [7] in a line: ATG_NRF2_ARE_CIS: Attagene CIS-FACTORIAL HepG2 Assay for human Nuclear Factor Erythroid 2 Related Factor 2 (NFR2) response to Antioxidant Response Elements (ARE) (AID 2282992).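 On AC50: reporter mRNA level measured by RT-PCR and capillary electrophoresis fluorescence.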 The following applies: HepG2 Attagene ARE/NRF2 reporter, transcription factor activity; actives raise or lower the signal. A digest of the protocol:
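Fluorescence intensity of reporter-specific cDNA fragments, separated by capillary electrophoresis, reflects mRNA induction in transfected HepG2 cells at 24 h. Activity is fitted bidirectionally, DMSO serving as baseline.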

Test [8] in a line: ATG_Oct_MLP_CIS: Attagene CIS-FACTORIAL HepG2 Assay for human Octamer-Binding Transcription Factor (Oct) (AID 2282993). The following applies: HepG2 Attagene cis-factorial Oct reporter, mRNA; actives raise or lower the signal. A digest of the protocol: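 HepG2, transient MRTU transfection, cis promoter elements; 24 h dosing; RT-PCR/CE fluorescence read-out of reporter mRNA; fit both directions vs DMSO.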

Test [9] concerns the target Cellular tumor antigen p53 (Homo sapiens) (UniProt P04637). Put plainly: ATG_p53_CIS: Attagene CIS-FACTORIAL HepG2 Assay for human p53 Transcription Factor (AID 2282994). The following applies: HepG2 p53 cis-element reporter, Attagene mRNA; actives raise or lower the signal. A digest of the protocol: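 Transiently transfected HepG2 (multiple cis reporter transcription units); exposure 24 h; reporter RNA via RT-PCR, 6-FAM extension, 2 h HpaI digest at 37 C, CE detection; DMSO baseline.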

Test [10] in a line: BSK_3C_TissueFactor: BioMAP Diversity Plus: 3C Assay for Tissue Factor Biomarker Activity (AID 2282997). The following applies: BioMAP 3C HUVEC, tissue factor biomarker readout; actives raise or lower the signal. A digest of the protocol: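 After a 24 h chemical exposure of primary human umbilical vein endothelial cells, Tissue Factor levels were quantified by ELISA.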
Test [11] can be described thus: BSK_3C_uPAR: BioMAP Diversity Plus: 3C Assay for Urokinase-type plasminogen activator receptor (uPAR) Biomarker Activity (AID 2282998). The following applies: BioMAP 3C HUVEC, uPAR biomarker ELISA; actives raise or lower the signal. A digest of the protocol:
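A multiplexed primary-cell system built on human umbilical vein endothelium was used, with chemical present for 24 h before reading. Cell-surface uPAR was detected by ELISA; signal change in either direction counted against DMSO.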
In general terms: An ELISA detects its analyte on a solid surface through an enzyme-linked reagent.

Test [12] is described as follows: BSK_3C_VCAM1: BioMAP Diversity Plus: 3C Assay for Vascular cell adhesion molecule 1 (VCAM1) Biomarker Activity (AID 2282999). The following applies: BioMAP 3C HUVEC, VCAM1 ELISA, cytokine-stimulated; actives raise or lower the signal. A digest of the protocol: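 HUVEC primary cells, 24 h compound exposure; VCAM-1 by ELISA; gain/loss of signal fitted bidirectionally vs DMSO baseline.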

Test [13] can be described thus: BSK_4H_Eotaxin3: BioMAP Diversity Plus: 4H Assay for Eotaxin 3 Biomarker Activity (AID 2283000).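 Further: CCL26 protein level quantified by ELISA in parallel with SRB cytotoxicity check.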 The following applies: primary human endothelial cells (HUVEC); actives raise or lower the signal. A digest of the protocol: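 Chemicals were added to human umbilical vein endothelium cultures, and Eotaxin-3 was quantified by ELISA at 24 h. Values were derived by bidirectional fitting with DMSO serving as negative control and activity baseline.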

Test [14] has as its target Estrogen-related receptor gamma (Homo sapiens) (UniProt P62508). The test is described as follows: ATG_ERRg_TRANS: Attagene TRANS-FACTORIAL HepG2 Assay for human Estrogen-Related Receptor gamma (ERRg) (AID 2282977; active means hit-call score of the fitted dose curve at least 0.9, where 1 is the maximum;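 further: hits increase reporter signal over DMSO so potencies reflect activators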). The following applies: HepG2 Attagene TRANS reporter, ERRg transactivation. A digest of the protocol:
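Readout: fluorescent reporter-mRNA fragments resolved by capillary electrophoresis after RT-PCR and HpaI cut. Cells: transiently transfected HepG2 carrying GAL4-UAS reporters driven by exogenous NR-Gal4 chimeras, dosed 24 h. Activity fitted upward relative to DMSO baseline.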

Test [15] deals with Oxysterols receptor LXR-alpha (Homo sapiens) (UniProt Q13133). Put plainly: ATG_LXRa_TRANS: Attagene TRANS-FACTORIAL HepG2 Assay for human Liver X Receptor alpha (LXRa) (AID 2282980; active means hit-call score of the fitted dose curve at least 0.9, where 1 is the maximum). The following applies: HepG2 Attagene TRANS reporter, LXRa transactivation. A digest of the protocol:
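Transfect HepG2 with GAL4-UAS multiplex reporter constructs (TRANS format, chimeric receptor-GAL4); treat 24 h; extract RNA, reverse-transcribe, PCR-amplify, FAM-label, HpaI-digest; resolve fragments by capillary electrophoresis. Upward response vs DMSO.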

Test [16] concerns the target Oxysterols receptor LXR-beta (Homo sapiens) (UniProt P55055). The test is described as follows: ATG_LXRb_TRANS: Attagene TRANS-FACTORIAL HepG2 Assay for human Liver X Receptor beta (LXRb) (AID 2282981; active means hit-call score of the fitted dose curve at least 0.9, where 1 is the maximum). The following applies: HepG2 Attagene TRANS GAL4-LXRb reporter, mRNA. A digest of the protocol: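 Readout: fluorescent reporter mRNA fragments resolved by capillary electrophoresis after RT-PCR. System: transiently transfected human HepG2, exogenous LXRb-Gal4 chimera driving GAL4-UAS reporter, 24 h dosing. Activity fitted upward against DMSO baseline.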

Test [17] is described as follows: ATG_M_32_TRANS: Attagene TRANS-FACTORIAL HepG2 Assay for M32 Transcription Factor (Internal Marker) (AID 2282984; active means hit-call score of the fitted dose curve at least 0.9, where 1 is the maximum;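 further: transcript level of a background control reporter unit measured by RT-PCR and capillary electrophoresis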). The following applies: HepG2 Attagene TRANS M32 internal marker reporter. A digest of the protocol:
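Read-out: fluorescent reporter cDNA fragments resolved by capillary electrophoresis after RT-PCR of total RNA. Transfected HepG2 cells were exposed to chemical for 24 h. Activity scored in the positive direction relative to DMSO.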

Test [18] has as its target Nuclear receptor subfamily 4 group A member 2 (Homo sapiens) (UniProt P43354). Put plainly: ATG_NURR1_TRANS: Attagene TRANS-FACTORIAL HepG2 Assay for human Nuclear Receptor Related Protein 1 (NURR1) (AID 2282985; active means hit-call score of the fitted dose curve at least 0.9, where 1 is the maximum). The following applies: HepG2 Attagene TRANS reporter, mRNA readout. A digest of the protocol: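 Read-out: reporter mRNA induction by RT-PCR plus capillary electrophoresis with fluorescence detection, after 24 h dosing of transfected HepG2 cells. Exogenous NR-Gal4 chimera activity drives GAL4-UAS reporter; activity fitted upward versus DMSO.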

The nature of test [19]: ATG_NF_kB_CIS: Attagene CIS-FACTORIAL HepG2 Assay for human Nuclear Factor Kappa B (NF-kB) (AID 2282991). The following applies: HepG2 Attagene cis-factorial NF-kB reporter mRNA; actives raise or lower the signal. A digest of the protocol:
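DMSO served as negative control and baseline for bidirectional curve fitting. Transiently transfected HepG2 cells were dosed for 24 h, then reporter transcripts were measured by RT-PCR with capillary electrophoresis detection.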

The target of test [20] is Hepatocyte nuclear factor 4-alpha (Homo sapiens) (UniProt P41235). The test is described as follows: ATG_HNF4a_TRANS: Attagene TRANS-FACTORIAL HepG2 Assay for human Hepatocyte Nuclear Factor 4 alpha (HNF4a) (AID 2282982; active means hit-call score of the fitted dose curve at least 0.9, where 1 is the maximum). The following applies: HepG2 HNF4a transactivation reporter, mRNA readout. A digest of the protocol:
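Transient MRTU transfection of HepG2, 24 h dosing. Readout: reporter mRNA via RT-PCR + capillary electrophoresis, fluorescence; activity fit upward relative to DMSO control.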

Where “and” joins values, the source holds several entries; their conditions need not be identical. Equal entries are not always repeated. Results filed as inconclusive are left out. Some compounds were tested as several samples or in several runs, with calls that do not always agree. Calls of active or inactive are those of the source. How the source made its calls, unless noted: active means hit-call score of the fitted dose curve at least 0.9, where 1 is the maximum; inactive means score below 0.9.

Bile acid receptor (Homo sapiens), sequence (Q96RI1 whole entry, looked up, the tested form may be a part): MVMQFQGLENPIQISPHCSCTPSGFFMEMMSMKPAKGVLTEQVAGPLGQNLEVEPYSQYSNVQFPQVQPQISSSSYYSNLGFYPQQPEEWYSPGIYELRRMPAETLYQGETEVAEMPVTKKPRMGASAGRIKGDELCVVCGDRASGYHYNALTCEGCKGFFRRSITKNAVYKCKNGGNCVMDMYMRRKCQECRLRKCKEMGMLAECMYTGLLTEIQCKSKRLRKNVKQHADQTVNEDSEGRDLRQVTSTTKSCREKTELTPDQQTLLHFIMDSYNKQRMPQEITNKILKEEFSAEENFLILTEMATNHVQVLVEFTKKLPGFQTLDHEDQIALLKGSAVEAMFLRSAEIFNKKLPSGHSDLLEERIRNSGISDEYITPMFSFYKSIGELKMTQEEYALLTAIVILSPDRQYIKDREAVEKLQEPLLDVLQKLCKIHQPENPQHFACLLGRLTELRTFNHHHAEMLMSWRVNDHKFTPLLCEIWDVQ
Cellular tumor antigen p53 (Homo sapiens), sequence (P04637 whole entry, looked up): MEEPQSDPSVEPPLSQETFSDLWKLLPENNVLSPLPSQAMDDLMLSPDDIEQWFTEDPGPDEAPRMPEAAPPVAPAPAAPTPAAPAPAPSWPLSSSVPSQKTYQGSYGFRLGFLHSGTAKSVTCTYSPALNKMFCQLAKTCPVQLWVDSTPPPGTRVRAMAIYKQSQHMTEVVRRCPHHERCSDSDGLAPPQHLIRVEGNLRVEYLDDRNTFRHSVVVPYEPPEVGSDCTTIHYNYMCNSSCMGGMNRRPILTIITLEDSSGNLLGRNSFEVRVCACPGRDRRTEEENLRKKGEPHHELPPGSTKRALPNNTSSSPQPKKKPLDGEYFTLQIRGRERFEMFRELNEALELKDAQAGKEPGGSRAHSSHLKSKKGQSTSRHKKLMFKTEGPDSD
Oxysterols receptor LXR-beta (Homo sapiens), sequence (P55055 whole entry, looked up, the tested form may be a part): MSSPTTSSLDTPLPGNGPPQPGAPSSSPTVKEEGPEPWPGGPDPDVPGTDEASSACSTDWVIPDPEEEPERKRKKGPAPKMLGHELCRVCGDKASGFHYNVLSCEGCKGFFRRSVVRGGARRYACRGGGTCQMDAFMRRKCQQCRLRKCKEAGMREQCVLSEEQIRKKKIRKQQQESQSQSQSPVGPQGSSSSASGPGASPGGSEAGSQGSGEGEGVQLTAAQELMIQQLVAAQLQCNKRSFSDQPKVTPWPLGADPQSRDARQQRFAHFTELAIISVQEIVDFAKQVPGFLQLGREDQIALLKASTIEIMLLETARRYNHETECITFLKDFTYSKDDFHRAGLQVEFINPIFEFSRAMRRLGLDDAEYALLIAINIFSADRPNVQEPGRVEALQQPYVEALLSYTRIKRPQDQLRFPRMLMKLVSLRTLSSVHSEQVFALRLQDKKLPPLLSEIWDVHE
Nuclear respiratory factor 1 (Homo sapiens), sequence (Q16656 whole entry, looked up): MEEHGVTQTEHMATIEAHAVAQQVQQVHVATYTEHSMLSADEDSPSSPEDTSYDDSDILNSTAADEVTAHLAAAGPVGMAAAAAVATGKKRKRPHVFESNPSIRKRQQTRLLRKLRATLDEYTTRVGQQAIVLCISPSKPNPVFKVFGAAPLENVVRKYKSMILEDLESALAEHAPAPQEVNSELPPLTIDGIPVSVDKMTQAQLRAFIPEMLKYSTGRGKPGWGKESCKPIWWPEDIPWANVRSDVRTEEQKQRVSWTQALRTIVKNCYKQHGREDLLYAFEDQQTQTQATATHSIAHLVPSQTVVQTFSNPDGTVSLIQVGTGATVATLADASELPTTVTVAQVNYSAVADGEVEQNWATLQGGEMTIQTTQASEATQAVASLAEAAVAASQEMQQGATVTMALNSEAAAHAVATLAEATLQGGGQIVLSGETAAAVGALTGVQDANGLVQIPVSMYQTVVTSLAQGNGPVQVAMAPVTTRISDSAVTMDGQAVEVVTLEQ
Myc proto-oncogene protein (Homo sapiens), sequence (P01106 whole entry, looked up, the tested form may be a part): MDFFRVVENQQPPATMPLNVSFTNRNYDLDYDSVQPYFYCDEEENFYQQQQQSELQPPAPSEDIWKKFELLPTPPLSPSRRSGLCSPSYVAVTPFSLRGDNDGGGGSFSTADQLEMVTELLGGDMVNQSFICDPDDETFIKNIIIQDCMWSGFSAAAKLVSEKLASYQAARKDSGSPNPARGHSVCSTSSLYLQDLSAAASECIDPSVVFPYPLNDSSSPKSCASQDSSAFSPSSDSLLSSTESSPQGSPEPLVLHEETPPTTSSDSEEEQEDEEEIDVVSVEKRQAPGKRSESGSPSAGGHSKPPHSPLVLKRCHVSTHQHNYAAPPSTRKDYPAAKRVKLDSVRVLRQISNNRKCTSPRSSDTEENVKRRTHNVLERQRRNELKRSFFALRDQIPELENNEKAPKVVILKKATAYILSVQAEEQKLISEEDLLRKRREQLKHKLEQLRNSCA
Transcriptional activator Myb (Homo sapiens), sequence (P10242 whole entry, looked up): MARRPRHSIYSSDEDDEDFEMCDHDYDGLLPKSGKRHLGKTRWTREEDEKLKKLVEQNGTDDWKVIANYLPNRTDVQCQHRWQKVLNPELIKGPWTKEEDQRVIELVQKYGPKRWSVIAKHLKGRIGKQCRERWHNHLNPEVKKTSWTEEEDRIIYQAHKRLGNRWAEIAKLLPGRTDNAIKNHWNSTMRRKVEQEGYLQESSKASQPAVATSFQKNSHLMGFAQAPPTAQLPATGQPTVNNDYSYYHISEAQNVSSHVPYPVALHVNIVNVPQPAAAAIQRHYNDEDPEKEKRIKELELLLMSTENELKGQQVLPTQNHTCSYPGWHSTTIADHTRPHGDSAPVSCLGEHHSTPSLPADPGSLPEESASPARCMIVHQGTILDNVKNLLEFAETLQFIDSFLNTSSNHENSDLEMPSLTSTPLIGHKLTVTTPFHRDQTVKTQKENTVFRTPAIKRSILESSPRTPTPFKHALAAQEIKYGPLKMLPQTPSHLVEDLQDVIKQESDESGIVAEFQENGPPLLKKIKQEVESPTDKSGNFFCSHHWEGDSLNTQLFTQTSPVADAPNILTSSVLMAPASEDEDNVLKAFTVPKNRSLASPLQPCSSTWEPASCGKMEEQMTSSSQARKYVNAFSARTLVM
Nuclear receptor subfamily 4 group A member 2 (Homo sapiens), sequence (P43354 whole entry, looked up, the tested form may be a part): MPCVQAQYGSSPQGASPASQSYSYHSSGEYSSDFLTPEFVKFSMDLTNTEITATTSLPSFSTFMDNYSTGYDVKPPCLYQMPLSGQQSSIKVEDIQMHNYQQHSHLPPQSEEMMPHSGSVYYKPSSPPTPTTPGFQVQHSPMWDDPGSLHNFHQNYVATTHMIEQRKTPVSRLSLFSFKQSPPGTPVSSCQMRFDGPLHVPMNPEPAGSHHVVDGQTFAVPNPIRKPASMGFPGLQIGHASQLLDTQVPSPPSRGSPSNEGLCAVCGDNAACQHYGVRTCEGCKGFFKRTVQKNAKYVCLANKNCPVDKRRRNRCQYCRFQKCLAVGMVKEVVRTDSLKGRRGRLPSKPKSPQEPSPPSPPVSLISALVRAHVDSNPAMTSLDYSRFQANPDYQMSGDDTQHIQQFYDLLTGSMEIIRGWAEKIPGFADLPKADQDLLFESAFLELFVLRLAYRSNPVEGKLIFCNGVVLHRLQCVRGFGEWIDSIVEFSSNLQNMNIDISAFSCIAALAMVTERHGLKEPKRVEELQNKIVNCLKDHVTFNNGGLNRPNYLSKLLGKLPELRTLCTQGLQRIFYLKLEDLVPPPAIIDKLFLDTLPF
Oxysterols receptor LXR-alpha (Homo sapiens), sequence (Q13133 whole entry, looked up, the tested form may be a part): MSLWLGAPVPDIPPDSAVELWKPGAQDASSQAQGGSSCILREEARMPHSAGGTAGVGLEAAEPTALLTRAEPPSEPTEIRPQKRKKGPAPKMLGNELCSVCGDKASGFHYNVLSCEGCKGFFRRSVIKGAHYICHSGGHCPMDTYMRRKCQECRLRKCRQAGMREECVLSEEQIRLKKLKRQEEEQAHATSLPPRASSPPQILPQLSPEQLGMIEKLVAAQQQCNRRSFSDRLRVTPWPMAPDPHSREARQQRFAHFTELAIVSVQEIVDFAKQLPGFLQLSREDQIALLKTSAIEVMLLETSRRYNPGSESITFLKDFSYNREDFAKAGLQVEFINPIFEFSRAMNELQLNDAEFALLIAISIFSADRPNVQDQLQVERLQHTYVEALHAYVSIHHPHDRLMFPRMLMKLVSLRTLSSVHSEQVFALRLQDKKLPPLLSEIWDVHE
Estrogen-related receptor gamma (Homo sapiens), sequence (P62508 whole entry, looked up, the tested form may be a part): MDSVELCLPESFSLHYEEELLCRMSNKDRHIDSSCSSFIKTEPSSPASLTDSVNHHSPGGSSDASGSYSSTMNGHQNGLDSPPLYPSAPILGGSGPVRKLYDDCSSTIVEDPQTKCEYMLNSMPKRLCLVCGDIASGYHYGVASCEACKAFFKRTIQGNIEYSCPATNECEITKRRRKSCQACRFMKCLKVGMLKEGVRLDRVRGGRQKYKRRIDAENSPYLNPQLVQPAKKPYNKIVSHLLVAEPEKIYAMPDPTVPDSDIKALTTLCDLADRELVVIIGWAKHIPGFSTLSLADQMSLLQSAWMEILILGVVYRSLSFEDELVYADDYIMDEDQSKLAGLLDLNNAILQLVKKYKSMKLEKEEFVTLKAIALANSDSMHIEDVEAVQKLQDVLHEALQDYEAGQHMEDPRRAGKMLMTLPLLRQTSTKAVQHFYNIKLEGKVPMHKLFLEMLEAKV
Hepatocyte nuclear factor 4-alpha (Homo sapiens), sequence (P41235 whole entry, looked up): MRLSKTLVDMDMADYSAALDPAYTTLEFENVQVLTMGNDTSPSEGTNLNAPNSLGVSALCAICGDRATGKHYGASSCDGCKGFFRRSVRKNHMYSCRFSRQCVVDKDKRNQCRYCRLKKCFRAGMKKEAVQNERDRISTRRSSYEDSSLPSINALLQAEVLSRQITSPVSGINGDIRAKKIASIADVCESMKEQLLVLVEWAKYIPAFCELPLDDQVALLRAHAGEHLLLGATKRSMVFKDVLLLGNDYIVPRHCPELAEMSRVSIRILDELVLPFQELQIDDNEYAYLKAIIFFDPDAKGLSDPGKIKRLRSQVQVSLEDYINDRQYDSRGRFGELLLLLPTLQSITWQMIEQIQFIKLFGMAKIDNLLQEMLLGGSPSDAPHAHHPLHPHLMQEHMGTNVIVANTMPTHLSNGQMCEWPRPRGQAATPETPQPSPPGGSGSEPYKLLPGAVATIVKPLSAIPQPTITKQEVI

For the compound `O=NN(c1ccccc1)c1ccccc1`, the call in test [1], in test [2], in [3], in [4], in [5] and in test [6] was inactive. The call in test [8], in test [9], in test [10], in test [11], in test [12] and in test [13] was inactive. Also, the AC50 in test [7] is 78.9 µM (active).
On to `ClC(Cl)=C(c1ccc(Cl)cc1)c1ccc(Cl)cc1`, for which the call in [14], in test [1], in test [15], in test [16], in test [2] and in test [17] was inactive. The result in test [18], in test [4], in test [6], in [19], in [8] and in test [9] was inactive. Besides, the AC50 in test [4] is 61.1 µM (active) and 100 µM (active); in test [5], 100 µM (active) and 114 µM (active) and 152 µM (active); in test [6], 169 µM (active) and 129 µM (active); in test [7] it was 50.7 µM (active) [middle of 4 runs]; in test [8], 145 µM (active) and 152 µM (active) and 154 µM (active); in test [10], 29.4 µM (active). In addition, the AC50 is 33.4 µM (active) in [11] and 31.3 µM (active) in test [12].
On to `Cc1cc(O)ccc1Cl`, for which the call in test [14], in test [1], in [20], in [2], in test [3] and in test [4] was inactive. The outcome in [5], in [6], in test [19], in test [7], in [8] and in test [9] was inactive. Moreover, the result in [10] and in [11] was inactive. Besides, the AC50 in test [15] was 24.3 µM (active).

Usually AC50 stands for the midpoint of the concentration-response curve, whichever way the signal moves.
